Drawing on PubChem BioAssay AID652172 (National Center for Advancing Translational Sciences (NCATS), 2013), this text covers Potency for 1 molecule.

SMILES strings stand for the structures. Some of the results follow. Records with an inconclusive call do not appear. Activity calls are given as the source filed them. Calls come from the whole dose curve; as a rule, active = well fitted inhibition curve with a large enough effect; inconclusive = small, poorly fitted or top-dose-only effect; inactive = flat fitted curve, though single readings scatter.

Ubiquitin carboxyl-terminal hydrolase 2 (Homo sapiens), sequence (O75604 whole entry, looked up): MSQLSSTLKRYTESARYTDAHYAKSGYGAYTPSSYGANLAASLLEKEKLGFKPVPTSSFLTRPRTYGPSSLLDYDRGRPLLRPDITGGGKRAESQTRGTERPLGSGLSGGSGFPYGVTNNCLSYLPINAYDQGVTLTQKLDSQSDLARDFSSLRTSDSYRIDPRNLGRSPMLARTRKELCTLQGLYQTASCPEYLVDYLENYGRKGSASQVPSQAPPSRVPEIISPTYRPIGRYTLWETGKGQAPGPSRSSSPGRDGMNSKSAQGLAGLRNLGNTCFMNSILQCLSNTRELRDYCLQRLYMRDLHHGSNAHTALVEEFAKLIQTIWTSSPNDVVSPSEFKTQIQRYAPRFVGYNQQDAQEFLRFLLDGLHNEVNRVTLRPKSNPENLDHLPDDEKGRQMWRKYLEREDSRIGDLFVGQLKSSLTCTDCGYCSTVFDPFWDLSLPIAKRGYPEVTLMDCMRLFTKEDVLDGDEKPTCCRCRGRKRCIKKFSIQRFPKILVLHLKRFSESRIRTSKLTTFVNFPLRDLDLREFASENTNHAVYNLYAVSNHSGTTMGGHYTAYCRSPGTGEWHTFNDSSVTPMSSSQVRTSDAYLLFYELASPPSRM

The target in this assay is Ubiquitin carboxyl-terminal hydrolase 2 (Homo sapiens) (UniProt O75604). Description: Confirmation Assay for Inhibitors of Ubiquitin-specific Protease USP2a Using CHOP2 as the Reporter: K633. As to conditions: USP2 cleavage of DiUb K63-3IQF, fluorescence kinetic. The text has this:
Homeostasis of cellular proteins is maintained through a combination of synthesis and degradation. The pathway that accounts for the majority of protein degradation is the ubiquitin-proteasomal pathway. Ubiquitin (Ub) is highly conserved in all cells and the generation of a multi-Ub chain typically targets proteins for degradation by the proteasome. However, ubiquitination is highly reversible and dynamic. Deubiquitination, the reverse process, is catalyzed through the action of enzymes referred to as isopeptidases or deubiquitinating enzymes (DUBs). This group of enzymes is collectively responsible for maintaining adequate pools of free ubiquitin and regulating the ubiquitination status of cellular proteins. The class of DUBs referred to as the ubiquitin-specific proteases (USP) family functions endoproteolytically to cleave Ub chains from a wide range of protein substrates. […] Confirmed qHTS active compounds were tested in an orthogonal USP2 assays utilizing a di-ubiquitin substrate labeled with a quencher on one ubiquitin and a fluorescent compound on the other, i.e. the substrate has internally quenched fluorescence or IQF (Lifesensors). In the presence of active USP2, the diubiquitin (DiUb) is cleaved and the fluorescence at 598 nm increases. […] Upon inhibition of USP2, the fluorescence signal from cleaved substrate increases less over time than in the absence of an inhibitor. […]
In the case of `Cc1ccc(-c2cc(C(=O)Nc3ncco3)c3ccccc3n2)cc1C`, the Potency was 3.43 µM (active).
